Sampled rows, rich in hits. Any-hit rate of the full collection: about 2.8%.
PME-1 primary – PME-1 (human) inhibition. Q9Y570. recombinant PME-1, FP-Rh probe fluorescence polarization. 0.53% of 320,000 active. inhibition, % at 5.9 µM;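 active means inhibition above the campaign mean of all compounds plus 3 SD, cut at about 26% in these data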;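 further: competitive labeling of PME-1 active site by serine hydrolase directed probe; 0% = PME-1 with DMSO and 100% = wells lacking PME-1 enzyme; inhibitors block probe labeling so polarization falls and inhibition rises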
PAFAH1B3 inh – PAFAH1B3 (human) inhibition | Q15102 | recombinant PAFAH1B3, FP-rhodamine probe, fluorescence polarization | inhibition, % at 3.39 µM | 0.28% of 340,000 active | AID 492972;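 active means inhibition above the screen-wide average of all tested compounds plus 3 SD, cut at about 25% in these data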;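 further: 0% = enzyme with DMSO only and 100% = wells lacking PAFAH1B3 protein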
Target sequence (Q15102 whole entry, looked up): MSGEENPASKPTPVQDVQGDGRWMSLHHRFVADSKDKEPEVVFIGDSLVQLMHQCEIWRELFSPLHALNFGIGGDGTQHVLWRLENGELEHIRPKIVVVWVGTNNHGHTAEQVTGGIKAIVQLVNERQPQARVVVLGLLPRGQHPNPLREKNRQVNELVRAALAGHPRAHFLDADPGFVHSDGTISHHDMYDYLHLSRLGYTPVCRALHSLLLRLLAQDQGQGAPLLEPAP
pPAFAH FP inh – inhibitors of human plasma PAF acetylhydrolase (pPAFAH). inhibition, % at 3.39 µM. recombinant pPAFAH, FP-rhodamine probe fluorescence polarization. Q13093. AID 463082. 1.5% of 330,000 active;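 active means inhibition above the mean inhibition across the screen plus 3 SD, cut at about 25% in these data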;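 further: inhibitors block binding of the rhodamine activity-based probe so polarization drops; 0% = enzyme with DMSO and 100% = wells lacking pPAFAH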
PAFAH2 FP inh – inhibitors of human PAFAH2; Q99487; recombinant PAFAH2, FP-rhodamine activity probe, fluorescence polarization; AID 492956; inhibition, % at 3.39 µM; 0.99% of 340,000 active;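 active means inhibition above the mean over all tested compounds plus 3 SD, cut at about 30% in these data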;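 further: inhibitors block probe labeling of enzyme so polarization drops; 0% = enzyme with DMSO and 100% = wells lacking PAFAH2 protein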
Fam108B counter – blocks mouse Fam108B hydrolase in RBBP9 counter-screen. recombinant Fam108B, FP-Rh probe fluorescence polarization. inhibition, % at 9.51 µM. 0.33% of 300,000 active. AID 1947;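 active means inhibition above the screen mean inhibition plus 3 SD, computed separately per campaign, cut at about 18% in these data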;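 further: inhibitors lower polarization as less probe binds the enzyme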
PAFAH1B2 inh – inhibitors of human PAFAH1B2 | 1.2% of 340,000 active | recombinant PAFAH1B2, FP-rhodamine activity probe, fluorescence polarization | P68402 | inhibition, % at 3.39 µM | AID 492953;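 active means inhibition above the mean of all tested compounds plus 3 SD, cut at about 24% in these data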;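 further: 0% = enzyme with DMSO and 100% = wells lacking PAFAH1B2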
Target sequence (P68402 whole entry, looked up): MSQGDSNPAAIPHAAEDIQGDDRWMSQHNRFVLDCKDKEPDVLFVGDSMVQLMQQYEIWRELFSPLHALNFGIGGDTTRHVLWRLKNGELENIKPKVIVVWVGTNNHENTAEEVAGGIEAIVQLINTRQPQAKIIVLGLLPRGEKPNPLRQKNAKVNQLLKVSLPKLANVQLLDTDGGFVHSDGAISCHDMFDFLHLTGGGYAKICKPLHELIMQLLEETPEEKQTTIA
Fam108b confirm – Fam108b (mouse) hydrolase inhibition, confirmation assay. recombinant Fam108b, FP-Rh probe fluorescence polarization. inhibition, % at 9.51 µM. shares compounds with Fam108B counter. 44% of 930 active. AID 1978;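 active means inhibition above a limit from the primary screen, the mean over all compounds plus 3 SD, cut at about 19% in these data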;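 further: 0% = median of active Fam108b wells and 100% = catalytically dead S170A mutant; inhibitors free the probe so polarization falls as inhibition rises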
Fam108b ABPP HTS – mouse ABHD17B inhibition; shares compounds with Fam108B counter; recombinant Fam108b, gel-based ABPP, fluorophosphonate probe; inhibition, % at 20 µM; 44% of 260 active; in the data active means inhibition above about 40%
pPAFAH FP conf – pPAFAH (human) inhibition, confirmed; shares compounds with pPAFAH FP inh; AID 463230; inhibition, % at 3.39 µM; 72% of 2,300 active; recombinant pPAFAH, FP-Rh probe fluorescence polarization;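 active means mean inhibition of the triplicate above the hit cutoff set for the earlier primary screen, cut at about 25% in these data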;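 further: 0% = enzyme with DMSO and 100% = wells lacking pPAFAH enzyme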
The depositor's hits bear a star; · = not tested or not shown; ! = a repeat was not active.

SMILES	PME-1 primary	PAFAH1B3 inh	pPAFAH FP inh	PAFAH2 FP inh	Fam108B counter	PAFAH1B2 inh	Fam108b confirm	pPAFAH FP conf	others
O=C1NC(=Nc2ccccc2Cl)S/C1=C\c1cc([N+](=O)[O-])ccc1O	-19	61*	41*	44*	33*	28*	42*	63*	Fam108b ABPP HTS=30
COCCOC1CCN(Cc2cn(Cc3ccccc3)nc2-c2cc3ccccc3o2)CC1	2	0	0	-4	4	7	·	·
O=C(O)CCNc1cc(N2CCN(C(=O)c3ccco3)CC2)c2noc3c2c1C(=O)c1ccccc1-3	-9	-8	74*	-16	38*	-2	11	45*
Cc1ccccc1NC(=O)COC(=O)c1cc(S(=O)(=O)N2CCOCC2)ccc1C	6	4	2	11	·	3	·	·
O=C(NCc1ccccc1)c1ccc2c(=O)[nH]c3c(C(=O)NCC4CCCO4)sc(=S)n3c2c1 (configuration not stated)	11	34*	63*	54*	34*	35*	20*	81*
CC(C(=O)O)N1C(=O)/C(=C/C=C/c2ccco2)SC1=S (configuration not stated)	-22	26*	76*	50*	30*	14	14	46*
Oc1ccc(/C=N/Nc2ccnc3cc(Cl)ccc23)cc1O	42*	54*	36*	20	55*	25*	34*	45*
CN(CC(=O)Nc1ccc(F)cc1)C(=O)COC(=O)/C=C/c1cccs1	4	-3	2	6	1	4	·	·
CCc1sc(C(=O)Nc2cccnc2)cc1Br	3	4	2	4	-3	2	·	·
O=C1/C(=C/C=C/c2ccco2)SC(=S)N1NS(=O)(=O)c1ccccc1	-36	45*	74*	67*	53*	32*	14	69*
CN(C(=O)c1cc2n(n1)C(C(F)(F)F)CC(c1ccco1)N2)c1ccccc1 (configuration not stated)	2	4	6	-2	-1	7	·	·
O=[N+]([O-])c1cc(S(=O)(=O)N2CCCC2)ccc1NN=C1CCCCC1	2	-1	-2	-3	-2	1	·	·
O=C(NNC(=O)C1CCCO1)c1ccc(Cl)cc1 (configuration not stated)	-2	5	3	-5	0	10	·	·
C=CCOC(=O)c1sc(NC(=O)c2ccc(OC)cc2)nc1C	-13	-4	4	0	-5	1	·	·
CCN(CC)c1ccc(/C=N/NC(=O)c2cccc(S(=O)(=O)Nc3ccccc3OC)c2)c(O)c1	45*	18	48*	9	58*	15	7	65*
Oc1ccc(N=Nc2ccccc2-c2nn[nH]n2)c(O)c1	22	40*	83*	41*	40*	16	41*	46*	Fam108b ABPP HTS=0
O=C(COc1ccccc1C(=O)N/N=C\c1ccc(O)c(O)c1)N/N=C/c1ccc(O)c(O)c1	35*	0	62*	42*	35*	12	2	80*
Cc1ccc(S(=O)(=O)/N=C2/NC(=O)/C(=C/c3cc([N+](=O)[O-])ccc3O)S2)cc1	-18	44*	41*	48*	18*	61*	21*	63*
CCOC(=O)C[C@H]1c2cc(F)ccc2S(=O)(=O)N1c1cccc(OC)c1	2	2	3	-1	6	-1	·	·
CN1/C(=C\C=C2/C(=O)Oc3ccccc3C2=O)C(C)(C)c2ccccc21	-186	·	35*	·	139*	·	-132	-60
Cc1nc2ccccc2c(=O)n1N=C/C=C/c1ccccc1	·	·	·	·	·	·	·	·	Fam108b ABPP HTS=0
Oc1c(Br)cc(Br)cc1CNc1cccc2cccnc12	25	28*	61*	24	36*	17	14	25
CCOc1ccc(S(=O)(=O)Nc2cccc(C(=O)N(C)CC(=O)Nc3ccc(OC)cc3)c2)cc1	·	3	·	-3	·	-1	·	·
Oc1ccc(/C=N/Nc2ccnc3cc(Cl)ccc23)c(O)c1O	32*	48*	44*	35*	30*	37*	93*	57*
CC(Sc1ccc(Cl)cc1)C(=O)Nc1ccc2c(c1)OCO2 (configuration not stated)	2	-3	7	-1	2	4	·	·
SMILES	PME-1 primary	PAFAH1B3 inh	pPAFAH FP inh	PAFAH2 FP inh	Fam108B counter	PAFAH1B2 inh	Fam108b confirm	pPAFAH FP conf	others
C=C1c2cccc(O)c2C(O)=C2C(=O)[C@]3(O)C(O)=C(C(N)=O)C(=O)[C@@H](N(C)C)[C@@H]3[C@@H](O)[C@H]12	0	18	95*	23	26*	12	-5	18
COc1ccc(C2Nc3ccccc3C(=O)N2NS(C)(=O)=O)cc1 (configuration not stated)	0	8	3	3	5	-2	·	·
CCCCCNC(=O)c1ccc2c(=O)[nH]c3c(C(=O)NCC4CCCO4)sc(=S)n3c2c1 (configuration not stated)	8	38*	62*	45*	21*	49*	12	74*
CCc1ccc([C@H]2C(C(=O)O)=C[C@@H](C(C)(C)C)N2S(=O)(=O)c2ccc(C)cc2)cc1	·	-5	6	-2	·	18	·	·
Cc1cccc(C2=NN(c3ccc(Br)cc3)[C@@H](C(=O)N3CCOC3=O)[C@@H]2c2ccc(Cl)cc2)c1	·	2	9	1	·	-3	·	·
COc1cccc2c1C(=O)c1c(O)c3c(c(O)c1C2=O)C[C@@](O)(C(=O)CO)C[C@@H]3O[C@H]1C[C@H](N)[C@H](O)[C@H](C)O1	48*	19	58*	46*	32*	41*	34*	45*	Fam108b ABPP HTS=65*
C=Cc1c(C)c2cc3[nH]c(cc4nc(cc5nc(cc1[nH]2)C(C)=C5CCC(=O)O)C(CCC(=O)O)=C4C)c(C)c3C=C	-4	40*!	97*	60*!	46*	0	44*	51*	Fam108b ABPP HTS=0
Cc1ccc(CCNC(=O)CCc2nc3ccccc3[nH]2)cc1	-6	4	-7	-1	-8	8	·	·
Cc1cc(C)c2c(c1)NC(C(=O)O)C1CC=CC21 (configuration not stated)	5	10	68*	50*	21*	19	14	33*
O=C(NCc1ccco1)c1sc(=S)n2c1[nH]c(=O)c1ccccc12	16	19	47*	30	38*	18	34*	61*	Fam108b ABPP HTS=15
CCN(CC)CCNC(=O)c1cn(CC)c2ccc(S(=O)(=O)N(C)C3CCCCC3)cc2c1=O	22	1	1	-2	-3	7	·	·

From PubChem
